Data as given in PubChem BioAssay AID722 (NMMLSC, 2007).
Out of some 1,300 compounds screened, about 40 (3%) were called active. Rule as the data show it: active = inhibition above about 30%; inactive = the rest. Many of the other results were omitted from the sample, so actives are more common in it than they were.

molecular target: fMet-Leu-Phe receptor (Homo sapiens) (UniProt P21462); experiment: human FPR1 ligand displacement screen – cell-based, flow cytometry, SAR analysis, primary screen (AID 722); details: FPR-expressing cells, fluorescent ligand binding inhibition, stronger effect = higher value, concentration not given here
Sequence (P21462 whole entry, looked up): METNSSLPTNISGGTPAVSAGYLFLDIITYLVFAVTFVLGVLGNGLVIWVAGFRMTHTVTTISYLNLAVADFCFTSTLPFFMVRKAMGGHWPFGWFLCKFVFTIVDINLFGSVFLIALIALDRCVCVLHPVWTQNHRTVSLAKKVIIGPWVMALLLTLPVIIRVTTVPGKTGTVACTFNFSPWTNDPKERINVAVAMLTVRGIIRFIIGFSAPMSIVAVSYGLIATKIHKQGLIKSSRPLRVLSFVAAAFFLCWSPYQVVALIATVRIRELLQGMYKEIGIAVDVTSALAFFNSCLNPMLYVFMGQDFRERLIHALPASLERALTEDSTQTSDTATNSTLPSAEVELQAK

Structure (SMILES)	inhibition
O=C1CC(c2cccc(F)c2)C2=C(CC(c3cccs3)CC2=O)N1 (configuration not stated)	-6.6% (inactive)
CCCCN(Cc1ccco1)C(=O)c1noc2c1CCCCC2	0.1% (inactive)
O=C1C(=O)N(CCN2CCOCC2)C(c2ccc(Cl)cc2)/C1=C(\O)c1ccc(F)cc1 (configuration not stated)	-8.1% (inactive)
CCCC(=O)N(Cc1ccco1)S(=O)(=O)c1cccc2cccnc12	97.6% (active)
O=C1C(=O)N(c2nc3ccccc3s2)C(c2cccc(F)c2)/C1=C(\O)c1ccccc1 (configuration not stated)	4.3% (inactive)
COc1ccc(Cl)cc1N1C(=O)CSC1c1ccccc1F (configuration not stated)	4.1% (inactive)
CCOC(=O)Cc1c(C)nc2c(-c3ccccc3)c(-c3ccccc3)[nH]n2c1=O	-11.4% (inactive)
CCN(C(=O)c1noc2c1CCCCC2)c1cccc(C)c1	-6.2% (inactive)
COCCN1C(=O)C(O)=C(C(=O)c2cc3ccccc3o2)C1c1ccc(OCc2ccccc2)c(OC)c1 (configuration not stated)	-2.2% (inactive)
COc1ccc(C2/C(=C(/O)c3ccccc3)C(=O)C(=O)N2Cc2ccccc2)c(OC)c1 (configuration not stated)	-11% (inactive)
COc1ccc(C2C(C(=O)c3cccs3)=C(O)C(=O)N2CCCN2CCOCC2)cc1 (configuration not stated)	6.5% (inactive)
COc1ccc(C2C(C(=O)c3cccs3)=C(O)C(=O)N2CCN2CCOCC2)c(OC)c1 (configuration not stated)	62% (active)
COc1ccc(/C(O)=C2/C(=O)C(=O)N(c3ccc(C)c(Br)c3)C2c2cccc(F)c2)cc1 (configuration not stated)	20.6% (inactive)
COc1ccc(C2/C(=C(\O)c3ccc(C)cc3)C(=O)C(=O)N2Cc2cccnc2)c(OC)c1 (configuration not stated)	65.6% (active)
O=C(O)CCCN1C(=O)C(=O)/C(=C(/O)c2ccccc2)C1c1ccc(Br)cc1 (configuration not stated)	1.2% (inactive)
Cc1nnc(N2C(=O)C(=O)/C(=C(/O)c3ccc(F)cc3)C2c2cccc(Oc3ccccc3)c2)s1 (configuration not stated)	-8.8% (inactive)

Structure (SMILES)	inhibition
O=C1CC(c2cccc(Cl)c2)C2=C(CC(c3cccs3)CC2=O)N1 (configuration not stated)	10.4% (inactive)
CCOc1ccccc1C(=O)N(Cc1ccco1)Cc1ccco1	-4.7% (inactive)
COC(=O)c1c(NC(=O)c2ccc(C)cc2)sc(C)c1C	-13.3% (inactive)
Cc1ccc(C)c(NC(=O)Cn2c(-c3nonc3N)nc3ccccc32)c1	5.3% (inactive)
COc1cccc(C2/C(=C(\O)c3ccc(F)cc3)C(=O)C(=O)N2Cc2cccnc2)c1 (configuration not stated)	1% (inactive)
O=C1C(=O)N(CCc2c[nH]c3ccccc23)C(c2ccc(Cl)cc2)/C1=C(/O)c1ccc(F)cc1 (configuration not stated)	1.5% (inactive)
COCCCN1C(=O)C(=O)/C(=C(/O)c2ccccc2)C1c1cc(OC)ccc1OC (configuration not stated)	11.4% (inactive)
CCOC(=O)c1c(NC(=O)c2ccco2)sc(C)c1C	-1.8% (inactive)
CCOC(=O)C1NN=C(C(=O)c2ccccc2)C1c1ccccc1 (configuration not stated)	-1% (inactive)
CCOC(=O)c1c(NC(=O)c2cc(C)no2)sc(C)c1C	2.2% (inactive)
Cc1ccc(/C(O)=C2\C(=O)C(=O)NC2c2ccccc2)cc1 (configuration not stated)	0.5% (inactive)
COc1cccc(Oc2c(C(F)(F)F)oc3cc(O)ccc3c2=O)c1	9.2% (inactive)
COc1ccc(/C(O)=C2/C(=O)C(=O)N(c3ccc(C)c(Br)c3)C2c2ccc(O)cc2)cc1 (configuration not stated)	-5.2% (inactive)
COc1ccc(NC(=O)C(NC(=O)Cc2cccs2)c2ccccc2)cc1 (configuration not stated)	-2.6% (inactive)
COc1ccc(-c2c(C)[nH]n3c(=O)cc(Cc4ccccc4)nc23)cc1	-1.1% (inactive)
CCOC(=O)c1c(NC(=O)c2cccnc2)sc2c1CCC(C(C)(C)C)C2 (configuration not stated)	-8% (inactive)
